Shown are actives, neighbours in structure and some others; about 17% of the full set was active somewhere.
HepG2 tox = HepG2 cytotoxicity, counter-screen for TGF-b inhibitors; 410,000 compounds, 0.76% hits; AID 588856; Potency, µM (top dose mostly 46.1 µM), without a hit: top-dose activity change, negative = cytotoxicity, actives largely listed as cytotoxic; HepG2 CAGA-GFP viability, ATP luminescence, 18 h
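HepG2 CAGA-GFP cells (1000/well, DMEM with 1% FBS) received compound, then TGF-beta at 500 pg/mL final, and were incubated 18 hours at 37 degrees C. Viability was read by CellTiter-Glo luminescence. Media-only wells were set as complete cell-killing and DMSO as no toxicity.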
DT40 TDP1 no CPT = qHTS for Inhibitors of human tyrosyl-DNA phosphodiesterase 1 (TDP1): qHTS in cells in absence of CPT; DT40 Tdp1-/- hTDP1 cells, no CPT, ATP luminescence, 48 h; AID 686978, 2013; 420,000 compounds, 15% hits; Potency, µM (series often up to 46.2 µM), inactives show at the highest dose activity change, negative = growth inhibition, most hits filed as inhibitors; further: on the % scale 0 is the no-effect control and ±100 the full control effect; nearly all actives have a fitted effect of over 55% in size
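No-CPT arm: Tdp1-/-;hTDP1 DT40 cells (400/well) plus compounds, incubated ≥48 hr at 37 °C. Readout CellTiter-Glo luminescence.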
ATXN viability = viability counter-screen for ATXN expression inhibitors; S2 cells (HEK-293 line with an ATXN2-luciferase reporter) viability, CellTiter-Fluor protease fluorescence, 24 h; Potency, µM (titrated, usually from 56.7 µM), usual class: cytotoxic; 400,000 compounds, 0.49% hits; further: nearly all actives have a fitted effect of over 40% in size
ATXN2 expr inh = inhibitors of ATXN2 expression; 360,000 compounds, 0.72% hits; Potency, µM (series often up to 57 µM), without a hit: at the top dose activity change, negative = inhibition, usual class: inhibitors; HEK-293 ATXN2-luciferase reporter, luminescence, 24 h; AID 1745845; further: on the % scale 0 is the no-effect control and ±100 the full control effect; nearly all actives have a fitted effect of over 55% in size
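qHTS (up to 57 uM final) was run with 24 h compound exposure of reporter cells at 37 °C. Each well was multiplexed: SteadyGlo luminescence measured ATXN2-luciferase expression after a fluorogenic Gly-Phe-AFC viability readout (25 uM final).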
DT40 TDP1 CPT = growth inhibition of DT40 Tdp1-/-;hTDP1 cells with camptothecin (screen for TDP1 inhibitors); chicken DT40 Tdp1-/-;hTDP1 cells + 20 nM CPT, ATP luminescence, 48 h; Potency, µM (series often up to 46.2 µM), for the others: at the highest dose activity change, negative = growth inhibition, usual class: inhibitors; 420,000 compounds, 12% hits; AID 686979; further: on the % scale 0 is the no-effect control and ±100 the full control effect; nearly all actives have a fitted effect of over 55% in size
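Chicken DT40 Tdp1-/- cells complemented with human TDP1, 400 cells/well, exposed to compounds plus 20 nM camptothecin for at least 48 h at 37 C; viability read as ATP content by CellTiter-Glo luminescence.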
TGFb inhibitor = blocks TGF-b signaling; HepG2 CAGA-GFP TGF-b/SMAD3 reporter, GFP fluorescence, 18 h; TGF-beta stimulated, 500 pg/mL final; Potency, µM (doses to about 46.1 µM), inactives show top-dose activity, negative = inhibition, hits mostly inhibitors; 410,000 compounds, 1.2% hits; AID 588855; further: on the % scale 0 is the no-effect control and ±100 the full control effect; nearly all actives have a fitted effect of over 65% in size
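GFP signal (ex488/em500-530) from TGF-beta-stimulated HEPG2 CAGA-GFP cells, 500 pg/mL final, 18 h at 37 degrees C in DMEM plus 1% FBS, normalized to unstimulated and DMSO-stimulated controls.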
* hit, by the source's call; i = inactive; ? = inconclusive; nt = no result given. The call rests on the fitted dose curve; in most records, active means well fitted curve in the direction sought with a large enough effect; inconclusive means small, poorly fitted or top-dose-only effect, or another doubt; inactive means no such curve, though single readings can be large; an effect the other way counts as inactive or inconclusive. Potency means the concentration at half of the fitted maximal effect.

SMILES	HepG2 tox	DT40 TDP1 no CPT	ATXN viability	ATXN2 expr inh	DT40 TDP1 CPT	TGFb inhibitor
O=C(CC1SC(=O)N(c2ccccc2)C1=O)Nc1ccc(Br)cc1 (stereo not given)	-0.8%	5.8µM*	?	-19.4%	2.59µM*	-20.6%
CCOc1ccc(NC(C)C(=O)N/N=C/c2cccs2)cc1 (stereo not given)	-4.2%	-10.2%	i	11.4%	-1.9%	-4.4%
O=C(CNc1ccccc1)N/N=C/c1ccc([N+](=O)[O-])cc1	5.4%	-3.8%	i	3.4%	-15.6%	-0.9%
Cc1ccc(-c2c3c(=O)n(C)c(=O)n(C)c3cn2Cc2ccccc2)cc1	10.2%	?	i	0.0%	?	-6.6%
CCOC(=O)N1CCN(C(=O)CN(Cc2ccc(Cl)cc2)S(=O)(=O)c2ccc(C)cc2)CC1	-5.6%	?	i	-12.2%	15.8µM*	-1.9%
Cc1ccc(S(=O)(=O)N2CCC(N3CCN(Cc4ccccc4)C(=O)C3=O)CC2)cc1C	-0.9%	?	i	-7.0%	-17.3%	-0.3%
Cc1ccc(-n2[nH]c(C)c(C=NCc3ccncc3)c2=O)cc1	-109.3%	?	i	28.9%	?	-9.0%
COc1ccc(S(=O)(=O)N2CCN(CC(=O)N3CCc4ccccc4C3)CC2)cc1OC	-15.5%	?	i	nt	-28.9%	?
O=C(CN(Cc1ccco1)C(=O)c1cccc(Cl)c1)Nc1c(Cl)cc(Cl)cc1Cl	-32.9%	?	i	-1.0%	25.9µM*	-24.9%
COCCCn1c(C(=O)NC2CCCCC2C)cc2c(=O)n3cccc(C)c3nc21 (stereo not given)	13.2%	20.6µM*	?	nt	16.4µM*	6.0%
CS(=O)(=O)N1CCCCC1c1cc(C(=O)Nc2ccc3c(c2)OCO3)no1 (stereo not given)	-8.9%	-15.4%	i	38.7%	-13.4%	16.1%
Cc1ccc(C23CC4CC(CC(C(=O)NN)(C4)C2)C3)cc1	1.5%	-2.5%	i	?	-21.0%	-20.8%
O=C(Nc1ccccc1F)C1CCCN1S(=O)(=O)c1ccc(Cl)cc1 (stereo not given)	-0.2%	-10.5%	i	-19.3%	-21.4%	-6.3%
COc1ccc(OCCN2CCC(C(=O)NC(c3ccsc3)c3ccccc3C)CC2)cc1 (stereo not given)	-15.9%	?	?	0.0%	?	4.7%
Cc1cnc(SCc2ccccn2)nc1C1CCCN(C(=O)c2ccc3c(c2)OCO3)C1 (stereo not given)	nt	?	i	nt	20.6µM*	nt
CSc1cccc(NC(=O)OC2CCCCCCCCCCC2)c1	-13.1%	20.6µM*	i	nt	?	-21.0%
CCOc1ccccc1C1CC(c2ccc(F)cc2)Nc2nc(N)nn21 (stereo not given)	-8.8%	?	i	-6.7%	1.16µM*	-19.7%
CCC(C)Sc1ccc([C@H]2N[C@@](Cc3ccccc3)(C(=O)OC)[C@H]3C(=O)N(C)C(=O)[C@@H]23)cc1 (stereo not given in full)	-21.7%	?	?	-10.3%	?	?
COc1cc(CO)cc(Br)c1OCc1cccnc1	-13.7%	-9.6%	i	4.1%	-0.7%	-7.6%
COc1ccc(-n2nc([N+](=O)[O-])c(=NCc3ccc4c(c3)OCO4)n2O)cc1	-2.6%	18.4µM*	?	44.9%	?	?
Cc1cccc(C)c1Cn1c(C)c(C(=O)NCc2ccc(C#N)cc2)sc1=O	-11.5%	18.4µM*	i	-11.5%	?	?
O=C(Nc1ccc(F)cc1F)c1c2c(nc3ccccc13)C(=O)N(C1CCCCC1)C2	7.6%	?	nt	nt	?	32.7%
COC1=C(Nc2ccc(C)cc2)C(=O)c2ccccc2C1=O	-89.3%	16.4µM*	?	5.1%	?	?
CCc1nnc(NC(=O)CSc2nc(C)cs2)s1	-20.1%	-13.2%	i	3.1%	?	-3.8%
CSc1nc(N(C)NC(=O)c2ccc(Cl)cc2)c2ccccc2n1	-17.5%	0.326µM*	?	-12.3%	0.259µM*	?
SMILES	HepG2 tox	DT40 TDP1 no CPT	ATXN viability	ATXN2 expr inh	DT40 TDP1 CPT	TGFb inhibitor
CC(C)NC(=O)c1cc(C2CCCCN2C(=O)c2ccc(Cl)cc2)on1 (stereo not given)	-8.6%	-11.4%	i	11.4%	-29.3%	2.1%
O=C(NCc1ccc(Cl)cc1)c1cc2ccccc2o1	-2.2%	-5.6%	nt	nt	-21.8%	-2.5%
CC(=O)N1CCC[C@@]2(CCN(Cc3cc(C(F)(F)F)cc(C(F)(F)F)c3)C2)C1	nt	-27.8%	nt	nt	-14.1%	nt
Cc1ccc(S(=O)(=O)CCC(=O)Nc2ccccc2C)cc1	-0.1%	23.1µM*	i	-24.2%	?	6.3%
CCC(C)C(=O)Nc1nc(-c2ccc3c(c2)NC(=O)CO3)cs1 (stereo not given)	2.2%	18.4µM*	?	25.4%	?	-0.2%
Cc1c(NC(=O)c2cc(-c3ccc(F)cc3)nc3ccccc23)c(=O)n(-c2ccccc2)n1C	4.1%	11.6µM*	?	-11.6%	?	0.4%
C/C(=N/NC(=O)c1ccccn1)c1ccncc1	0.6%	-5.3%	i	9.0%	-5.6%	20.3%
C=CCN1CCN(C(c2ccccc2)c2nnnn2CCC(C)C)CC1 (stereo not given)	-60.0%	6.51µM*	i	-2.4%	6.51µM*	-10.3%
Cc1ccc2nc(/C(C#N)=C/c3ccccc3C(=O)O)[nH]c2c1	-5.5%	3.0%	i	17.7%	24.2%	13.6%
Cc1ccc(S(=O)(=O)N(C)C[C@@H]2Oc3ccc(NC(=O)Nc4cccc5ccccc45)cc3C(=O)N([C@H](C)CO)C[C@H]2C)cc1	-0.1%	23.1µM*	i	9.5%	?	5.9%
COc1ccc2c(c1)NC(c1ccc(Cl)cc1)=NC(c1cccs1)=N2	-9.6%	-76.2%	i	0.5%	29.1µM*	1.7%
COc1ccc(CCNC(=O)CCc2c(C)nc3c(c(C)nn3-c3ccc(C)c(C)c3)c2C)cc1OC	4.0%	16.4µM*	i	7.0%	20.6µM*	-1.9%
COc1ccc(N2CCN(C(CNC(=O)c3ccco3)c3cccnc3)CC2)cc1 (stereo not given)	-1.4%	?	i	-0.8%	?	?
COc1ccc(CN2CCN(Cc3cccn3-c3ncccn3)CC2CCO)c(C)c1C (stereo not given)	-33.2%	9.2µM*	i	nt	?	-28.3%
O=[N+]([O-])c1cc(-c2nc(-c3ccccc3)no2)ccc1N1CCCC1	4.1%	-11.7%	i	?	-6.8%	-17.1%
CC(C)(C)OC(=O)N1CCN(Cc2ccc(F)c(B(O)O)c2)CC1	-0.5%	18.1%	i	4.1%	24.5%	16.8%

Screening results from PubChem.
